# Bioassay records from PubChem.
# Coupling enz: inhibits coupling enzyme system, counter-screen for aldolase hits. coupling enzyme system counterscreen, AmpLite Red fluorescence. activity change, negative = inhibition, % at 58.2 µM, hits read low. actives 0.67% (n = 290,000); in the data active means activity change below about -30%
#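 Coupling enzymes only (glyceraldehyde-3-phosphate) + compound, at 57.5 uM final, 10 min RT; add substrate/coupling/AmpLite Red mix, 20 min RT; fluorescence ex 525/em 598 nm. Actives flag coupling-system interference.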
# Tau ThT inhib: blocks human tau fibril formation measured by thioflavin T | recombinant tau K18 P301L, heparin-induced fibrillization, ThT fluorescence | Potency, µM (top dose mostly 57.4 µM), for inactives: at the highest dose activity, negative = inhibition, most hits filed as inhibitors | actives 2.1% (n = 270,000) | AID 1460; further: potency means the concentration at half of the fitted maximal effect; nearly all actives have a fitted effect of over 55% in size
# Target sequence (P10636 561-689 P618L limits assumed): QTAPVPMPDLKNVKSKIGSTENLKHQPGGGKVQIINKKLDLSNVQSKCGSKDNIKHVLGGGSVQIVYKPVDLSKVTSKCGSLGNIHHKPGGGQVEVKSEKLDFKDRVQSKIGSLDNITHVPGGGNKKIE
#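 Fibril formation assay: tau K18 P301L at 15 uM with trace Alexa 594 label, heparin inducer 20 uM, pH 7 sodium acetate buffer, 37 C for 6 hr; endpoint ThT signal.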
# USP1 inh: blocks the human USP1/UAF1 deubiquitinase complex | recombinant USP1/UAF1, Ub-Rhodamine cleavage fluorescence | Potency, µM (series often up to 57.1 µM), without a hit: at the highest dose activity change, negative = inhibition, hits mostly inhibitors | actives 0.23% (n = 390,000) | AID 743255; further: potency means the concentration at half of the fitted maximal effect; nearly all actives have a fitted effect of over 60% in size
#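 1 nM enzyme complex + cpd, 15 min RT; start with Ub-Rho 150nM final; kinetic fluorescence ex 480/em 540, 6 reads q60 s. Buffer 50mM HEPES pH 7.8, 0.5mM EDTA, 0.1 mg/ml BSA, 1mM TCEP, 0.01% Tween-20.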
# Tau fluor counter: counter-screen for tau fibril formation inhibitors | tau K18 P301L (four-repeat tau fragment) Alexa594 fluorescence, heparin fibrillization | Potency, µM (top dose mostly 57.7 µM), for inactives: at the highest dose activity change, negative = decrease | actives 0.93% (n = 280,000); further: potency means the concentration at half of the fitted maximal effect; nearly all actives have a fitted effect of over 55% in size
#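 Human K18 P301L tau (15 uM unlabeled plus 0.24 uM Alexa 594-labeled, final) in 100 mM sodium acetate pH 7 was mixed with compound and 20 uM heparin and incubated 6 hr at 37 C.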
# Tau fibril FP: inhibitors of human tau fibril formation; P10636; K18 P301L tau heparin fibrillization, Alexa594 FP, 6 h; Potency, µM (titrated, usually from 57.7 µM), for inactives: at the highest dose activity, negative = inhibition, usual class: inhibitors; actives 0.39% (n = 280,000); AID 1468; further: potency means the concentration at half of the fitted maximal effect; nearly all actives have a fitted effect of over 55% in size
#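 Read-out: fluorescence polarization of Alexa 594-labeled tau (0.24 uM), 555 nm excitation, 632 nm emission. Mixtures held 15 uM unlabeled K18 P301L, compound and 20 uM heparin, pH 7 acetate buffer, incubated 6 hr at 37 C.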
# * = called active by the depositor; ? = inconclusive; / = not tested or not shown; [ ] = another dose, or the depositor's remark. Rows were chosen to be rich in hits. Some 2.3% of all compounds tested hit in one or more screens of this group. Unless noted, the call rests on the fitted dose curve; in most records, active means well fitted curve in the direction sought with a large enough effect; inconclusive means small, poorly fitted or top-dose-only effect, or another doubt; inactive means no such curve, though single readings can be large; an effect the other way counts as inactive or inconclusive. On the % scale 0 is the no-effect control and ±100 the full control effect.
SMILES,Coupling enz,Tau ThT inhib,USP1 inh,Tau fluor counter,Tau fibril FP
CCN1C(=O)/C(=c2\sc3nc(=O)c(Cc4ccccc4)nn3c2=O)c2ccccc21,1.0,20µM*,?,-13.7%,-16.6%
CN1CCN(CC(=O)n2c3c(c4ccccc42)CCCC3)CC1,-46.8*,-16.0%,?,-6.7%,3.2%
CC(C)(C)c1cc(NCc2ccccn2)n2ncc(-c3ccccc3)c2n1,-5.6,?,-9.3%,10µM*[quencher],11.3%
O=[N+]([O-])c1cc(/C=N\Nc2nccs2)ccc1O,-0.2,12.6µM*,/,14.1µM*[quencher],?
Cc1nn(-c2ccccc2)c2sc(C(=O)Nc3cccc(Cl)c3)cc12,/,?,?,?,3.16µM*
COc1ccc2c(c1)Cc1sc(NC(=O)c3cccc(Br)c3)nc1-2,/,3.98µM*,-22.6%,?,-5.7%
O=C(c1ccc(Cl)cc1)C1C2C(=O)N(c3ccccc3)C(=O)C2C2CCCN21 (stereo not drawn),-1.4,?,-6.7%,-12.3%,-11.8%
COc1ccccc1Nc1c2c(nc3ccc(NC(=O)c4cccc(OC)c4OC)cc13)CCCC2,/,?,-14.6%,?,4.0%
CCN1/C(=C/c2ccc3cc(C)cc(C)c3[n+]2CC)Sc2cc(C)ccc21,1.4,4.47µM*,-19.6%,?,?
COC(=O)C1=CN(c2ccc(F)cc2)C=C(C(=O)OC)C1c1ccc([N+](=O)[O-])cc1,-1.5,/,-0.7%,/,/
O=C(CCCSc1ccccc1)Nc1cccc(CO)c1,-1.6,/,-22.9%,/,/
COc1ccc(NS(=O)(=O)c2ccc3oc(Nc4ccc5c(c4)OCCO5)nc3c2)cc1,-0.5,?,-6.3%,12.6µM*[quencher],?
CCOC(=O)c1c(C)[nH]c(N=Nc2ccc(C)cc2)c1C,-9.1,7.94µM*,-16.5%,?,22.1%
Fc1ccccc1N=C1NN=C(c2ccccc2)CS1,1.5,22.4µM*,-25.0%,?,?
COc1ccc(C(=O)NCC(C)(c2ccccc2)c2ccccc2)cc1S(=O)(=O)N1CCOCC1,/,/,-10.4%,/,/
Clc1cccc(-n2ncc3c(NCCC4=CCCCC4)ncnc32)c1,/,?,-12.6%,-26.8%,?
CCOC(=O)c1c(C)sc(-c2c(-c3ccc(OC)c(F)c3)[nH]c3[nH]c(=O)[nH]c(=O)c23)c1O,/,-0.4%,-8.5%,3.55µM*[quencher],5.8%
O=C(O)c1ccc2c(c1)C(=O)N([C@]1(C(=O)O)CC1c1ccccc1)C2=O (stereo partly drawn),1.3,/,/,/,/
CCc1ccc2c(c1)C(=O)c1ccccc1C2=O,2.6,?,-20.1%,-24.1%,10.2%
C1=C(CCNc2ncnc3c2[nH]c2ccccc23)CCCC1,0.5,?,-26.2%,15.8µM*[quencher],-4.6%
COc1cc(/C=C2\SC(=S)N(Nc3ccccc3)C2=O)ccc1O,3.6,11.2µM*,-17.8%,28.2µM*[quencher],11.1%
Cc1ccc(C(=O)Nc2ccc3nc(N4CCCCC4)cc(C)c3c2)cc1F,/,10.8%,-35.3%,3.6%,0.6%
O=S(=O)(Nc1ccc(-c2ccc(N3CCCC3)nn2)cc1)c1ccc(OC(F)(F)F)cc1,/,-8.8%,-15.6%,-23.4%,-10.8%
CC(=O)Nc1ccc(N=Nc2c(C)[nH]n(C(N)=S)c2=O)cc1,-0.2,8.91µM*,-14.3%,-21.5%,-6.7%
CCc1ccc(C(=O)/C=C/c2ccc([N+](=O)[O-])o2)cc1,-2.6,8.91µM*,-18.2%,?,?
SMILES,Coupling enz,Tau ThT inhib,USP1 inh,Tau fluor counter,Tau fibril FP
CCOC(=O)CCc1ccc(NC(=O)/C=C/c2ccc([N+](=O)[O-])o2)cc1,/,/,-19.4%,/,/
CCCCN(CC)CCNC(=O)Cn1cc2c(n1)-c1c(oc(C(=O)N3CCCC3)c1C)CC2,-31.0*,-1.5%,?,-1.1%,3.5%
Cn1c2ccccc2c2nnc(SCC(=O)Nc3cccc(C(=O)O)c3)nc21,9.2,/,-19.1%,/,/
COc1ccc(-c2cc(=O)[nH][nH]2)cc1,-5.1,2.24µM*,0.6%,-27.2%,?
COc1ccc(-n2c(O)c(C=Nc3ccccc3)c3ccccc3c2=O)cc1,2.4,-4.6%,?,-10.8%,-5.6%
O=C(OC1CCc2ccccc2C1=O)c1ccccc1O (stereo not drawn),-8.4,25.1µM*,-19.5%,?,?
Cc1cc(Nc2cccc(C(F)(F)F)c2)nc2ccc(NC(=O)c3cncc(Br)c3)cc12,/,?,?,5.01µM*[quencher],-7.5%
O=C(O)c1ccc(N/N=C/c2c[nH]c3ccccc23)cc1,-1.8,/,-12.5%,/,/
CC(C)n1c(NCc2ccccc2O)nc2ccccc21,0.2,/,-32.1%,/,/
CC(=O)Nc1cccc(Nc2nc(-c3ccccc3)nc3ccccc23)c1,-1.0,13.9%,-8.5%,?,?
CCC(C(=O)Nc1cc(C)ccc1C)n1c(=O)c(C(F)(F)F)nc2ccccc21 (stereo not drawn),/,?,-7.1%,-18.9%,-8.5%
Fc1ccc(N=C2NN=C(c3cc(F)ccc3F)CS2)cc1,-0.4,12.6µM*,?,?,?
O=C(Cc1cc(=O)[nH][nH]1)N/N=C/C=C/c1ccccc1,-0.4,12.6µM*,-11.4%,-21.9%,?
Cc1cc2oc(C(=O)N(Cc3ccccc3F)C3CCS(=O)(=O)C3)c(C)c2cc1Cl (stereo not drawn),/,-17.0%,-9.6%,-17.0%,0.2%
O=C1NN(c2ccccc2)C(=O)/C1=C/c1ccc(Sc2ccc(Cl)cc2)o1,-1.2,11.2µM*,4.2%,?,-16.6%
CC[C@H](NC(C)C)[C@H](O)c1ccc(O)c(O)c1,-35.6*,/,/,/,/
Cc1ccc(S(=O)(=O)N2CCN(C(=O)CSc3ncn[nH]3)CC2)c(C)c1,/,/,-10.4%,/,/
CC1C/C(=C/c2ccco2)C(=O)/C(=C/c2ccco2)C1 (stereo not drawn),-5.4,25.1µM*,/,-29.1%,?
Cc1cc(C)c([N+](=O)[O-])cc1-c1ccc(/C=N/c2c(-c3ccco3)nc3ccccn23)o1,-22.1,5.01µM*,-21.7%,25.1µM*[quencher],?
CC(C)c1ccc(S(=O)(=O)/N=C2/C=C(Sc3ncn[nH]3)C(=O)c3ccccc32)cc1,-91.8*,6.1%,1.78µM*,-2.0%,-1.0%
C/C(=N\NC(=O)c1cc2ccccc2cc1O)c1ccccn1,/,/,-22.8%,/,/
COc1ccc(-c2n[nH]c(C)c2-c2cscn2)c(O)c1,-0.4,-10.0%,-4.4%,-8.9%,-2.6%
COc1ccc(C(=O)/C=C/c2ccccc2)c(O)c1,0.3,?,-7.7%,1.0%,14.1%
O=C(CSc1nc(Nc2ccccc2)nc(N2CCOCC2)n1)Nc1ccc([N+](=O)[O-])cc1,-4.5,?,-17.0%,12.6µM*[quencher],?
